Experimental data published in PubChem BioAssay (EPA / NIEHS).
Inconclusive results are not listed. The source made the active and inactive calls. The calls were made as follows: active = hit-call score of the fitted dose curve at least 0.9, where 1 is the maximum; inconclusive = response in the unintended direction; inactive = score below 0.9.

Assay: Tanguay_ZF_120hpf_PIG_legacy: (Legacy) Oregon State University Tanguay Lab 120 Hour Post-fertilization zebrafish Assay for Pigmentation Malformation (AID 2283650)
Procedure, shortened: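 Pronase dechorionation at 4 hpf; embryos plated at 6 hpf, one per well; static exposure, sealed and foil-covered, 28C, to 120 hpf; pigmentation read by brightfield, binary; DMSO 0.64% baseline, 5uM trimethyltin chloride positive control.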

Compound	outcome	AC50
c1cc2c3c(cccc3c1)CC2	inactive	
CC(Cc1ccc(OCC(=O)O)cc1)NCC(O)c1csc(C(F)(F)F)n1 (stereo not given)	inactive	
O=P1(N(CCCl)CCCl)NCCCO1 (stereo not given)	inactive	
c1ccc(OP(Oc2ccccc2)Oc2ccccc2)cc1	inactive	
[N-]=[N+]=[N-]	inactive	
ClC(Cl)c1ccccc1	inactive	
CCCCc1ccccc1	inactive	
c1ccc2c(c1)Nc1ccccc1S2	inactive	
O=C(O)C(Cl)Cl	inactive	
CCNc1nc(Cl)nc(NC(C)(C)C)n1	inactive	
ClC(Cl)(Cl)c1ccccc1	inactive	
Cc1ccc(O)cc1C	inactive	
CCOc1ccc(C(C)(C)COCc2cccc(Oc3ccccc3)c2)cc1	inactive	
Nc1ccc2ccccc2c1		46.5 µM (active)
Nc1cc2c3c(c1)C(c1ccccc1)=N[C@@H](NC(=O)c1cccnc1)C(=O)N3CC2	inactive	
CC(C)(C)OOC(C)(C)C	inactive	
CSC(C)(C)C=NO	inactive	
COCCOCCO	inactive	
CC(Cl)(Cl)C(=O)O	inactive	
CCCCN(CCCC)SN(C)C(=O)Oc1cccc2c1OC(C)(C)C2	inactive	
OCC1CO1 (stereo not given)	inactive	
O=C(O)C1C(C(=O)O)C2(Cl)C(Cl)=C(Cl)C1(Cl)C2(Cl)Cl (stereo not given)	inactive	
CCOC(=O)c1ccccc1C(=O)OCC	inactive	
CCOP(=S)(OCC)SCSCC	inactive	

Assay: Tanguay_ZF_120hpf_CIRC_legacy: (Legacy) Oregon State University Tanguay Lab 120 Hour Post-fertilization zebrafish Assay for Circulatory Malformation (AID 2283651)
Procedure, shortened: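 Read-out: presence or absence of circulatory malformation at 120 hpf, scored by brightfield microscopy, fitted in the gain-of-signal direction against DMSO baseline. Wild-type 5D larvae were exposed from 6 hpf after enzymatic chorion removal.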

Compound	outcome
c1cc2c3c(cccc3c1)CC2	inactive
CC(Cc1ccc(OCC(=O)O)cc1)NCC(O)c1csc(C(F)(F)F)n1 (stereo not given)	inactive
O=P1(N(CCCl)CCCl)NCCCO1 (stereo not given)	inactive
c1ccc(OP(Oc2ccccc2)Oc2ccccc2)cc1	inactive
[N-]=[N+]=[N-]	inactive
ClC(Cl)c1ccccc1	inactive
CCCCc1ccccc1	inactive
c1ccc2c(c1)Nc1ccccc1S2	inactive
O=C(O)C(Cl)Cl	inactive
CCNc1nc(Cl)nc(NC(C)(C)C)n1	inactive
ClC(Cl)(Cl)c1ccccc1	inactive
Cc1ccc(O)cc1C	inactive
CCOc1ccc(C(C)(C)COCc2cccc(Oc3ccccc3)c2)cc1	inactive
Nc1ccc2ccccc2c1	inactive
Nc1cc2c3c(c1)C(c1ccccc1)=N[C@@H](NC(=O)c1cccnc1)C(=O)N3CC2	inactive
CC(C)(C)OOC(C)(C)C	inactive
CSC(C)(C)C=NO	inactive
COCCOCCO	inactive
CC(Cl)(Cl)C(=O)O	inactive
CCCCN(CCCC)SN(C)C(=O)Oc1cccc2c1OC(C)(C)C2	inactive
OCC1CO1 (stereo not given)	inactive
O=C(O)C1C(C(=O)O)C2(Cl)C(Cl)=C(Cl)C1(Cl)C2(Cl)Cl (stereo not given)	inactive
CCOC(=O)c1ccccc1C(=O)OCC	inactive
CCOP(=S)(OCC)SCSCC	inactive

Assay: Tanguay_ZF_120hpf_SWIM_legacy: (Legacy) Oregon State University Tanguay Lab 120 Hour Post-fertilization zebrafish Assay for Swim Bladder Malformation (AID 2283654);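 also: swim bladder malformation in each larva scored yes or no under brightfield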
Procedure, shortened: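 Embryos lacking chorions were exposed individually and statically to test chemical from 6 to 120 hpf at 28C, with 0.64% DMSO as vehicle. At 120 hpf, swim bladder malformation was recorded as present or absent by brightfield microscopy.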

Compound	outcome
c1cc2c3c(cccc3c1)CC2	inactive
CC(Cc1ccc(OCC(=O)O)cc1)NCC(O)c1csc(C(F)(F)F)n1 (stereo not given)	inactive
O=P1(N(CCCl)CCCl)NCCCO1 (stereo not given)	inactive
c1ccc(OP(Oc2ccccc2)Oc2ccccc2)cc1	inactive
[N-]=[N+]=[N-]	inactive
ClC(Cl)c1ccccc1	inactive
CCCCc1ccccc1	inactive
c1ccc2c(c1)Nc1ccccc1S2	inactive
O=C(O)C(Cl)Cl	inactive
CCNc1nc(Cl)nc(NC(C)(C)C)n1	inactive
Cc1ccc(O)cc1C	inactive
CCOc1ccc(C(C)(C)COCc2cccc(Oc3ccccc3)c2)cc1	inactive
Nc1ccc2ccccc2c1	inactive
Nc1cc2c3c(c1)C(c1ccccc1)=N[C@@H](NC(=O)c1cccnc1)C(=O)N3CC2	inactive
CC(C)(C)OOC(C)(C)C	inactive
CSC(C)(C)C=NO	inactive
COCCOCCO	inactive
CC(Cl)(Cl)C(=O)O	inactive
CCCCN(CCCC)SN(C)C(=O)Oc1cccc2c1OC(C)(C)C2	inactive
O=C(O)C1C(C(=O)O)C2(Cl)C(Cl)=C(Cl)C1(Cl)C2(Cl)Cl (stereo not given)	inactive
CCOC(=O)c1ccccc1C(=O)OCC	inactive
CCOP(=S)(OCC)SCSCC	inactive

Assay: Tanguay_ZF_120hpf_NC_legacy: (Legacy) Oregon State University Tanguay Lab 120 Hour Post-fertilization zebrafish Assay for Notochord and Tail Malformation (AID 2283656)
Procedure, shortened: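 Dechorionated Tropical 5D wild-type zebrafish embryos, one per well from 6 hpf, statically exposed to 120 hpf at 28C in 0.64% DMSO final. Notochord distortion scored present/absent by brightfield; dead embryos excluded.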

Compound	outcome
c1cc2c3c(cccc3c1)CC2	inactive
CC(Cc1ccc(OCC(=O)O)cc1)NCC(O)c1csc(C(F)(F)F)n1 (stereo not given)	inactive
O=P1(N(CCCl)CCCl)NCCCO1 (stereo not given)	inactive
c1ccc(OP(Oc2ccccc2)Oc2ccccc2)cc1	inactive
[N-]=[N+]=[N-]	inactive
ClC(Cl)c1ccccc1	inactive
c1ccc2c(c1)Nc1ccccc1S2	inactive
O=C(O)C(Cl)Cl	inactive
CCNc1nc(Cl)nc(NC(C)(C)C)n1	inactive
Cc1ccc(O)cc1C	inactive
CCOc1ccc(C(C)(C)COCc2cccc(Oc3ccccc3)c2)cc1	inactive
Nc1ccc2ccccc2c1	inactive
Nc1cc2c3c(c1)C(c1ccccc1)=N[C@@H](NC(=O)c1cccnc1)C(=O)N3CC2	inactive
CC(C)(C)OOC(C)(C)C	inactive
CSC(C)(C)C=NO	inactive
COCCOCCO	inactive
CC(Cl)(Cl)C(=O)O	inactive
CCCCN(CCCC)SN(C)C(=O)Oc1cccc2c1OC(C)(C)C2	inactive
O=C(O)C1C(C(=O)O)C2(Cl)C(Cl)=C(Cl)C1(Cl)C2(Cl)Cl (stereo not given)	inactive
CCOP(=S)(OCC)SCSCC	inactive
